Compound activity as filed in PubChem.
FEN1 inh = blocks human flap endonuclease 1 | P39748 | 390,000 tested, 0.35% active | Potency, µM (doses to about 114 µM), most hits filed as inhibitors | Recombinant FEN1 flap cleavage, fluorescence, 15 min | AID 588795; also: nearly all actives have a fitted effect of over 65% in size
Target sequence (P39748 whole entry, looked up): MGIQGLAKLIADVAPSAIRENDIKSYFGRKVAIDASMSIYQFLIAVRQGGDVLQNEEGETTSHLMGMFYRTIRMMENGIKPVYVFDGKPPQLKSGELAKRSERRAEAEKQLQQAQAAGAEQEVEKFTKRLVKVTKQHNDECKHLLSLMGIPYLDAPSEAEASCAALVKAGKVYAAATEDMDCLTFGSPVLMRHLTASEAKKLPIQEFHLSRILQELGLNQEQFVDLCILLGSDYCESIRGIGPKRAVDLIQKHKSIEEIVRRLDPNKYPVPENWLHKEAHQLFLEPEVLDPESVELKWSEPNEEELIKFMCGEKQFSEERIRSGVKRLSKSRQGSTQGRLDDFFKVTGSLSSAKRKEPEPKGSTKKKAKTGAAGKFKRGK
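FEN1 at 10 nM preincubated with compounds 15 min at room temperature, then flap DNA substrate added at 50 nM final. Signal read at 0 and 15 min; concentration-response fitted with four-parameter Hill equation.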
WRN helicase inh = WRN helicase (human) inhibition. WRN helicase unwinding, fluorescent forked duplex, kinetic. Potency, µM (series often up to 114 µM), actives largely listed as inhibitors. Q14191. 360,000 tested, 0.46% active; also: nearly all actives have a fitted effect of over 55% in size
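Enzyme (20 nM final) and test compound sit together 15 min at room temperature before substrate addition. Substrate is a single-forked duplex oligonucleotide (100 nM) labelled with fluorophore and quencher, with 2 mM ATP; helicase unwinding raises red fluorescence, read kinetically.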
APE1 inh = APE1 (human) endonuclease inhibition; P27695; recombinant APE1, TAMRA/BHQ-2 abasic DNA cleavage fluorescence; Potency, µM (top dose mostly 65.8 µM), hits mostly inhibitors; 350,000 tested, 0.35% active; AID 2517; also: nearly all actives have a fitted effect of over 55% in size
Target sequence (P27695 whole entry, looked up): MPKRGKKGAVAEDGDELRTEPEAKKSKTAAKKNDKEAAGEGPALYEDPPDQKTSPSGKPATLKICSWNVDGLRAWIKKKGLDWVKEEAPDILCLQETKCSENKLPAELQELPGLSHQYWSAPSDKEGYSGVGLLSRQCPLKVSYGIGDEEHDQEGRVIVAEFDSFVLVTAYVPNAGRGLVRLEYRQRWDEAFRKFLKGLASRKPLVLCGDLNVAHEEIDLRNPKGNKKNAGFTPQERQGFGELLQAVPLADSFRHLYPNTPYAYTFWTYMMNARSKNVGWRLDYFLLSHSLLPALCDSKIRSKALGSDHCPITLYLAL
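Enzyme (0.75 nM final) and test compound are incubated 15 min at room temperature before adding 50 nM quenched THF abasic-site duplex. Cleavage dequenches TAMRA, followed at 525/598 nm over three reads one minute apart.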
RECQ1 inh = blocks DNA unwinding by human RECQ1 | P46063 | RECQ1 DNA unwinding, red fluorescence kinetic read | Potency, µM (series often up to 57.3 µM), actives largely listed as inhibitors | 240,000 tested, 0.54% active | AID 2549; also: nearly all actives have a fitted effect of over 30% in size
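50 nM RECQ1T1 preincubated 15 min with compound in Tris pH 8.0 buffer with MgCl2, DTT, Tween-20 and 2.5 ug/ml poly(dI-dC); started with 200 nM TAMRA/BHQ-2 forked duplex and 2 mM ATP. Unwinding read as fluorescence (525/598 nm), two reads 2 h apart.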
PI5P4K alpha inh = inhibitors of human PI5P4K alpha; P48426; PI5P4Kalpha enzyme, ADP-Glo luminescence, 60 min; hits give low values; max response, %; 330,000 tested, 1.2% active; active = max response of -50% or lower; inconclusive = between -30% and -50%; inactive = -30% or higher; also: value at the top dose of about 77 µM
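Quantitative HTS of the MLSMR library against PI5P4Kalpha with substrate. ATP added last at 5 microM final; room temperature, 60 minutes. Remaining ATP depleted, ADP converted and read as luminescence.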
BLM inh = blocks DNA unwinding by human BLM helicase | 350,000 tested, 0.2% active | recombinant BLM DNA unwinding, fluorescence dequenching | Potency, µM (doses to about 56.1 µM), actives largely listed as inhibitors | P54132; also: nearly all actives have a fitted effect of over 35% in size
Numbers stand for hits; - = inactive; ? = inconclusive; . = not tested or not shown; [ ] = remark or other dose. A selection: hits, their analogues and other compounds. The true share with any hit is near 1.5%. Unless noted, calls follow the shape of the dose curve; as a rule, active = well fitted curve in the direction sought with a large enough effect; inconclusive = small, poorly fitted or top-dose-only effect, or another doubt; inactive = no such curve, though single readings can be large; an effect the other way counts as inactive or inconclusive.

SMILES | FEN1 inh | WRN helicase inh | APE1 inh | RECQ1 inh | PI5P4K alpha inh | BLM inh
CCCCCCCOC1(c2ccccc2)OC(=O)c2ccccc21 (configuration not stated) | - | - | - | - | . | -
Nc1ccc2nc3c(=O)n(CCc4ccccc4)c(=O)[nH]c3nc2c1 | ? | - | - | - | -62.8 | -
COC(=O)c1ccccc1-c1ccc(/C=c2\sc3nc4cc(Br)cnc4n3c2=O)o1 | . | . | - | . | . | .
Oc1cccc(/C=N/NC(=S)Nc2cccnc2)c1O | ? | ? | ? | ? | -66.2 | -
Cc1ccc(NC(=O)c2cc(-c3ccco3)nc3ccccc23)cc1S(=O)(=O)N1CCOCC1 | - | ? | ? | ? | - | -
O=c1cc(-c2nn[nH]n2)[nH]c(=O)[nH]1 | - | - | . | . | -70.2 | .
O=S(=O)(/N=C(/Sc1ccccc1)c1ccccc1)c1ccc(Cl)cc1 | - | . | . | . | . | .
COc1ccc(CCN2C(=O)C=CC2=O)cc1OC | - | 32µM | . | . | - | .
O=C(NC1CC1)c1sc2cc([N+](=O)[O-])ccc2c1Cl | - | - | - | - | - | -
CC(=O)N1CCc2c(sc(NC(=O)CN3C(=O)c4ccccc4C3=O)c2C(N)=O)C1 | - | - | - | - | -77 | -
CN1C(=O)NC2(O)C(=O)c3ccccc3C12O (configuration not stated) | - | ? | - | - | -50.5 | -
C=CC[C@H](c1ccc(F)cc1)N(CC(C)C)S(=O)(=O)C=C | - | . | . | . | . | .
CC(/C=N/n1c(-c2n[nH]c3c2CCC3)n[nH]c1=S)=C\c1ccco1 | - | -[11.6 µM] | - | ? | -59 | -
O=C(/C=C/c1ccc(O)c(O)c1)NC(=O)c1ccccc1O | ? | 56.2µM | ? | - | ? | -
CCN(CC)c1ccc(/C=C/C(=O)C2C(=O)C=C(C)OC2=O)cc1 (configuration not stated) | - | ? | ? | 15.8µM | - | ?
COC(=O)c1scc(-c2ccc(C)cc2)c1S(=O)(=O)N1CCN(c2cccc(OC)c2)CC1 | - | . | . | . | . | -
CC(C)OCCCN1C=C2C(=O)C(C)(OC(=O)C3CCCC3)C(=O)C=C2C=C1c1ccsc1 (configuration not stated) | . | . | -[12.4 µM] | -[11.5 µM] | . | -[12.4 µM]
O=C(O)c1ccc(N2C(=O)CC(N3C(=O)/C(=C/c4ccc(Cl)cc4)SC3=S)C2=O)cc1 (configuration not stated) | - | -[11.6 µM] | - | - | -63.6 | -
Cc1ccc(-n2nc3cc(C)c(N)cc3n2)cc1 | - | - | - | - | - | -
Cc1nc(S/C(=C/c2ccc(-c3ccc(Cl)cc3)o2)C(=O)O)n[nH]1 | - | - | - | - | - | -
COc1ccccc1N(C(C)=O)C1=C(Cl)C(=O)c2ccccc2C1=O | . | -[11.6 µM] | . | . | -89 | .
C[C@@H]1[C@H](c2ccccc2)OCCS(=O)(=O)N1Cc1ccccc1F | - | . | . | . | . | .
CCOC(=O)c1sc(N=NC2=C(O)CCCC2=O)c(C(=O)OCC)c1C | ? | ? | ? | - | -57 | ?
COc1ccc([C@]23Cc4cc(C#N)ccc4C(O2)c2c(cc(C)n(-c4ccccc4)c2=O)O3)cc1 | . | . | -[12.4 µM] | . | . | -[12.4 µM]
O=C(O)CCc1ccc(-c2ccccc2)n1CC(=O)O | - | - | - | - | . | -
SMILES | FEN1 inh | WRN helicase inh | APE1 inh | RECQ1 inh | PI5P4K alpha inh | BLM inh
C(=C\c1ccnc2ccccc12)/c1ccc(N2CCOCC2)cc1 | 45µM | . | . | . | . | .
COc1ccccc1Cn1c(C2CC(=O)N(c3ccccc3OC)C2)nc2ccccc21 (configuration not stated) | - | . | . | . | . | -
CCOC(=O)c1c(NC(C)=O)sc2c(OCCN(CC)CC)c(Br)ccc12 | ? | - | - | - | - | -
Cc1ccc(S(=O)(=O)N2CCc3nc(COc4ccccc4)c4c(c3C2)CO[C@@H](C)C4)cc1 | . | . | -[12.4 µM] | -[11.5 µM] | . | -[12.4 µM]
COc1ccc(-n2c(SCC(=O)Nc3cc(C(=O)O)ccc3C)nc3ccccc3c2=O)cc1Cl | - | - | - | - | -64 | -
Cc1cccc(C)c1Nc1nnc(SC/C(O)=C(\C#N)c2nc3ccccc3[nH]2)s1 | - | - | - | - | -67.9 | -
CN(C)c1ccc(N=Nc2ccc(/C=C/c3ccnc4ccccc34)cc2)cc1 | 25µM | . | . | . | . | .
Cc1ccnc(NC(c2ccccc2)c2ccc3cccnc3c2O)c1 (configuration not stated) | - | - | . | . | - | .
CN1/C(=C/c2cc[n+](C)c3ccccc23)C=Cc2ccccc21 | 45µM | 28µM | - | ? | - | ?
CC(=O)OC1CCC2(C)C3CCC4(C)C(CC5CCCCC54C(C)=O)C3CC(=O)[C@@]2(O)C1 (some centres not stated) | . | . | - | - | . | -
COc1ccc(N(C(=O)c2ccc(OC)c(OC)c2)S(=O)(=O)c2ccc(Cl)cc2)cc1 | 89.1µM | . | . | . | . | -
O=[N+]([O-])c1cc(/C=N\Nc2nc(-c3ccccc3)cs2)ccc1O | ? | ? | - | ? | -63 | -
Fc1c(F)c(F)c(/C=N/NC(=S)Nc2cccnc2)c(F)c1F | - | - | - | - | - | -
Cc1cc(C)c(S(=O)(=O)Nc2cc(SCC(=O)O)c(O)c3ccccc23)cc1C | - | 22µM | ? | - | -60 | 16µM
O=c1oc(-c2ccc(C(F)(F)F)cc2)nn1Cc1cc(Cl)ccc1O | . | . | - | - | . | -
COc1ccccc1CNC(=O)CSc1ccsc1[N+](=O)[O-] | - | - | - | - | ? | -
O=S(=O)(O)c1cc(O)c2c(N=Nc3ccc(Nc4ccccc4)c4c(S(=O)(=O)O)cccc34)cc(S(=O)(=O)O)cc2c1 | . | . | . | . | . | -
O=C(c1ccc2c(c1)CCN2S(=O)(=O)c1ccc(Cl)cc1)N1CCN(c2ccc(F)cc2)CC1 | - | . | . | . | . | -
CC(=O)N1CCc2c(sc(NC(=O)c3ccc([N+](=O)[O-])o3)c2C(N)=O)C1 | . | - | . | . | -65 | .
N#CC1=C(N)SC(N)=C(C#N)C1c1ccnc2ccccc12 | - | ? | - | - | -74.3 | -
O=C(Cn1cc(S(=O)(=O)Cc2ccccc2F)c2ccccc21)NCc1ccccc1Cl | - | . | . | . | . | -
O=C1C=CC(=O)c2c(O)c(CO)c(CO)c(O)c21 | 15.8µM | 7.94µM | . | . | -89.3 | .
CCOc1cc(/C=C2\SC(=Nc3ccc(CC)cc3)NC2=O)ccc1OCC(=O)O | ? | ? | ? | . | -90.5 | -
N#CN=c1snc(-c2ccccc2)n1-c1ccc(Br)cc1 | - | . | . | . | . | .
COc1c(O)cc(O)cc1O | . | . | 16µM | - | . | -
O=C(O)Cc1ccc(-n2cccc2)cc1 | ? | 39.8µM | - | - | - | -
O=C1ON=C(c2ccccc2)/C1=C/c1ccc(-c2ccccc2[N+](=O)[O-])o1 | - | ? | - | ? | -77.5 | -
CS(=O)(=O)c1cccc(C(=O)OCC(=O)NC(=O)Nc2ccccc2F)c1 | - | - | - | . | - | .
